Screens deposited in PubChem by several laboratories.
NadD block – inhibitors of S. aureus NadD, primary screen, biochemical, colorimetric, uHTS; Nicotinate-nucleotide adenylyltransferase NadD (Staphylococcus aureus N315); purified NadD enzyme, colorimetric absorbance read-out; inhibition, % at 20 µM; hit rate 0.78% among 360,000; in the data active = inhibition above about 26%
Mot1-301 SUMO – yeast Mot1-301 growth rescue at high temperature, primary screen, SUMOylation pathway inhibitor project, S. cerevisiae, ATP luminescence, 38.5C. S. cerevisiae Mot1-301 growth rescue; percent above DMSO median, 100 means doubled. AID 2716, 2010. growth rescue, % at 18.8 µM. hit rate 1% among 320,000;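 active = every valid replicate shows activation above 250% relative to neutral control wells; inactive = the rest, any valid replicate at or below 250%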;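 also: OY570 slx delta 5 strain wells were the positive control but not used for scaling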
FAS TE block – FAS thioesterase domain inhibitors, primary screen, biochemical, fluorescence intensity, uHTS | inhibition, % at 15 µM | hit rate 0.67% among 360,000 | AID 602261, 2012 | recombinant FAS-TE, OMFH fluorogenic substrate, fluorescence endpoint;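 active = compounds whose normalised, plate-corrected inhibition of enzyme fluorescence in the single-dose primary screen is 50% or more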;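 also: 0% = DMSO with enzyme and 100% = substrate without enzyme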
Target sequence (P49327 whole entry, looked up, the tested form may be a part): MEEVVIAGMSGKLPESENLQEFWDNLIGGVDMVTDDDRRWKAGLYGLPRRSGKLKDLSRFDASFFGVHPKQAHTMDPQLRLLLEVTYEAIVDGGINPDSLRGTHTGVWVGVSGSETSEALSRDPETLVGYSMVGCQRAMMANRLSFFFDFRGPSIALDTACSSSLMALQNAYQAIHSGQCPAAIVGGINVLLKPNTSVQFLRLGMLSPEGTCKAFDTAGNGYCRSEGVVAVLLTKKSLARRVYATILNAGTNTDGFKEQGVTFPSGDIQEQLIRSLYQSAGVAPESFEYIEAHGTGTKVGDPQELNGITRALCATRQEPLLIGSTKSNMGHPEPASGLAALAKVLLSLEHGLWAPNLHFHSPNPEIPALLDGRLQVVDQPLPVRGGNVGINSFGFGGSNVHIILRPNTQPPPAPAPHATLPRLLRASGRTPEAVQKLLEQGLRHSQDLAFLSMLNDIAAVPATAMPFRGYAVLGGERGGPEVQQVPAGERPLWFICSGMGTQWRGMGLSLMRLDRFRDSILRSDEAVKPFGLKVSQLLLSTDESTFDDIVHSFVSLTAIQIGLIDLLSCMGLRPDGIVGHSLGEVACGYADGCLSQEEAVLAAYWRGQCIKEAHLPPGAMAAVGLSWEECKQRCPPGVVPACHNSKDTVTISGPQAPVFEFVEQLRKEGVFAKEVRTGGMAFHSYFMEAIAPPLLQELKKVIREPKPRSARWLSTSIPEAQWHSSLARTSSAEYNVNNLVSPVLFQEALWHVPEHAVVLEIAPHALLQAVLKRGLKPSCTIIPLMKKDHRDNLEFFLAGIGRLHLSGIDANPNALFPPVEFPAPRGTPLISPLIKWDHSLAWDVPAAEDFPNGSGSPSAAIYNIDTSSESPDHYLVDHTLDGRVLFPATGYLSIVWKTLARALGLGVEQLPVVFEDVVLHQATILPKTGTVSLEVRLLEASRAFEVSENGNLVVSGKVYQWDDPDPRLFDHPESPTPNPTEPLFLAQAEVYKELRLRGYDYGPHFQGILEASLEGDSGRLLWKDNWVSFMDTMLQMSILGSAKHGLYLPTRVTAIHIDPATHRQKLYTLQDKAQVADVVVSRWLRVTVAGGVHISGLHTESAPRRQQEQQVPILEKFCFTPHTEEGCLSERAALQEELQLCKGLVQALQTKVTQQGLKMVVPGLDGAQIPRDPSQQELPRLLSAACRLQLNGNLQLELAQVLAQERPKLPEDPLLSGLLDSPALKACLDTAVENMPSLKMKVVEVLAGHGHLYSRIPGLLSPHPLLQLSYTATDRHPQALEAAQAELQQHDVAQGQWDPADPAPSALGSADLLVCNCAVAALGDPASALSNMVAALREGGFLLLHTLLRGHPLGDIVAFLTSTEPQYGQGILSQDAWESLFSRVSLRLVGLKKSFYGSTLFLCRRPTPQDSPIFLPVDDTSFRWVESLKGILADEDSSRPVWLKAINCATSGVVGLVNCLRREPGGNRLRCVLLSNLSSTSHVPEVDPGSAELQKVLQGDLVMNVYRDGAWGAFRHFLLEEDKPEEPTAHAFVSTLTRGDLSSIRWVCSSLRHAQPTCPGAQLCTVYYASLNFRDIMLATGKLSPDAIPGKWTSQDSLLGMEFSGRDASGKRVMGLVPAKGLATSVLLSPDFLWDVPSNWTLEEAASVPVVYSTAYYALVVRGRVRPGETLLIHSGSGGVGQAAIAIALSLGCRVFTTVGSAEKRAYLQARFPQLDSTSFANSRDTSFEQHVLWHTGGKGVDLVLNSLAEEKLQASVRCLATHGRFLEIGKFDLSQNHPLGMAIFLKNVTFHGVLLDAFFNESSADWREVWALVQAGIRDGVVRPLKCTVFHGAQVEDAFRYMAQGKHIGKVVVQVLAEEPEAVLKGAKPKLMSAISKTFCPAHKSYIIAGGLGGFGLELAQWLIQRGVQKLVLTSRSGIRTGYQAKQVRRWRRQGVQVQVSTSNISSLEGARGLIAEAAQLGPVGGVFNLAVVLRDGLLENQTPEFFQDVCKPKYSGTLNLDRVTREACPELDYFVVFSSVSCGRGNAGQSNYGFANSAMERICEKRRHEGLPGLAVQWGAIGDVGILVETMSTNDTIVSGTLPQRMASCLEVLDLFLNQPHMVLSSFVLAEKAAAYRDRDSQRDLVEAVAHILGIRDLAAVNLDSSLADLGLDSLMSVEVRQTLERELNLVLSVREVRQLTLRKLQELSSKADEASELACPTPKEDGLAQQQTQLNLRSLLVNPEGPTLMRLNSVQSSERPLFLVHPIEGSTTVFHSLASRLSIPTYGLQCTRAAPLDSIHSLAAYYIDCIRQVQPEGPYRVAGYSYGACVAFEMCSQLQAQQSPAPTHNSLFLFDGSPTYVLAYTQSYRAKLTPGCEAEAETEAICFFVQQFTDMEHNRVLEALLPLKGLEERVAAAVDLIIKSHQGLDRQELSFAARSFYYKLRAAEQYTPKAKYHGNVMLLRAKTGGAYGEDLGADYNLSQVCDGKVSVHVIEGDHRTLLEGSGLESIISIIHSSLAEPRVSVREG
ATG4B inh – ATG4B protease inhibitors, primary screen, biochemical, fluorescence, uHTS | Cysteine protease ATG4B (Homo sapiens), Q9Y4P1 | inhibition, % at 8.33 µM | AID 504462, 2011 | ATG4B cleavage of LC3-PLA2, NBD-HPC fluorescence, 1 h | hit rate 0.51% among 340,000; in the data active = inhibition above about 40%
Calb FLC – C. albicans growth inhibition with fluconazole, primary screen, CaCi-2 strain, Alamar Blue fluorescence; growth inhibition, % (concentration not given with the values); hit rate 0.57% among 300,000; C. albicans CaCi-2 (fluconazole-resistant clinical isolate) + fluconazole, 48 h;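 active = growth inhibition above about 58% in most replicates, limit read from the data, passing the limit was not always enough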;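 also: all wells also contain fluconazole at 8 µg/ml as a sub-toxic cotreatment; 0% = median of DMSO wells and 100% = median of geldanamycin control wells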
The depositor's hits bear a star; . = no result given. This is a sample that favours compounds with a hit; in the whole collection about 3.1% have one here.

SMILES	NadD block	Mot1-301 SUMO	FAS TE block	ATG4B inh	Calb FLC
Oc1ccccc1-[n+]1c(-c2ccccc2)cc(-c2ccccc2)cc1-c1ccccc1	8	-21	-18	9	2
O=C1NC(=S)NC(=O)C1Cc1ccccc1O	-3	.	-7	-3	.
COC(=O)C1=C(c2ccc3ccccc3c2)C[C@@H]2CC[C@H]1N2C(=O)NCc1ccco1	3	-3	1	-12	.
O=C1CC=C2C3CC4N(CCC45c4cc(O)c(O)cc4N1C25)CC3=CCBr (configuration not stated)	92*	.	-8	10	.
O=c1[nH]c(O)c(/C=C2/C=CC(c3cc(Cl)ccc3Cl)=N2)c(=O)[nH]1	64*	247	-5	5	2
COCCNC(=O)c1c(NC(=O)c2ccc(Br)o2)n(Cc2ccccc2)c2nc3ccccc3nc12	21	830*	16	2	-12
Cc1oc2ccc(OC(=O)N(C)C)cc2c1C(=O)OC(C)C	0	26	-14	2	107*
Cc1ccccc1-[n+]1c(-c2ccccc2)cc(-c2ccccc2)cc1-c1ccccc1	7	-12	-15	7	112*
Brc1cccc(CNCCc2ccc3c(c2)OCO3)c1	-5	-13	2	3	-26
C=CC(=O)OCCO	3	.	-10	4	.
C=C(C)C(Cc1c(OC)ccc(C(=O)/C=C/c2ccc(O)cc2)c1O)OO (configuration not stated)	3	.	3	-40	.
O=C(N/N=C/c1c(O)n(CCC2=CCCCC2)c(=S)[nH]c1=O)c1ccccc1	19	-8	25	9	98*
CC(C)(C)C(=O)N1Cc2cc(N3CCCCC3)ccc2-n2nncc2C1	-6	.	-10	.	.
O=C1NC(=S)N(c2ccc(F)cc2)C(=O)/C1=C/c1ccco1	.	35	.	.	1
COc1ccc(/C=C2\C(=O)NC(=S)N(C)C2=O)cc1C	-3	-15	-3	56*	17
CC1=Nc2ccccc2/C1=C/c1c(O)[nH]c(=O)[nH]c1=O	-3	-11	-4	3	-3
CC1(C)C[C@H]2C=C(C=O)[C@]3(C=O)C[C@]3(C)[C@H]2C1	4	358*	3	-12	-16
C=C1C(=O)O[C@@H]2C[C@@H](C)[C@@H]3C4OC4C(=O)[C@@]3(C)[C@@H](O)[C@H]12 (some centres not stated)	5	-12	-18	3	77*
CCn1nc(-c2ccccc2)nc2c(=O)n(C)c(=O)nc1-2	-3	44	-7	80*	90*
O=C(N/N=C/c1c(O)n(CCC2=CCCCC2)c(=O)[nH]c1=O)c1ccccc1	12	11	12	-2	26
[O-]c1ccccc1-[n+]1c(-c2ccccc2)cc(-c2ccccc2)cc1-c1ccccc1	10	-10	-6	22	96*
CC[C@H](C)/C=C(C)/C=C/C1=CC2=C(Cl)C(=O)[C@@](C)(OC(C)=O)C(=O)C2=CO1	3	2	-1	67*	1
COc1cc(C(=O)OC2C[C@H]3CC[C@@H](C2)N3)ccc1O (some centres not stated)	-2	-14	-3	1	-5
O=C1NC(=O)C(=Cc2ccc(-c3ccc(Cl)cc3)o2)C(=O)N1	39*	-3	-10	4	-6
Nc1ccccc1-[n+]1c(-c2ccccc2)cc(-c2ccccc2)cc1-c1ccccc1	4	-16	-6	4	87*
SMILES	NadD block	Mot1-301 SUMO	FAS TE block	ATG4B inh	Calb FLC
O=C1NC(=O)N(c2ccc(Cl)cc2)C(=O)/C1=C\c1ccc(Sc2nc3ccccc3[nH]2)o1	55*	28	-5	23	-4
COC(=O)C1=C(c2ccc(F)cc2F)C[C@@H]2CC[C@H]1N2C(=O)NCc1ccc(C(F)(F)F)cc1	-3	6	37	-4	.
COc1ccc(OC(=O)N(C)C[C@@H]2OCc3cnnn3CCCC(=O)N([C@H](C)CO)C[C@@H]2C)cc1	-3	.	-6	.	.
O=C1NC(=O)N(CCc2ccc(F)cc2)C(=O)/C1=C\C=C\c1ccccc1	36*	.	1	0	.
O=C1NC(=S)N(c2ccc(F)cc2)C(=O)/C1=C\c1ccoc1	32*	.	0	85*	.
Cn1cc(C(=O)OCC(=O)NC2(C#N)CCCC2)c2ccccc21	2	144	-1	-6	.
